Only some compounds are listed: those with a hit (about 0.9% of all), similar ones and a draw of the others.
RXFP1 agonist – qHTS Assay for Agonists of the Relaxin Receptor RXFP1; Relaxin receptor 1 (Homo sapiens), Q9HBX9; HEK293T-RXFP1 cAMP TR-FRET, 30 min; response scale: percent of porcine relaxin response, buffer zero; Potency, µM (top dose mostly 57.5 µM), for inactives: at the highest dose activation, most hits filed as activators; 370,000 compounds, 0.3% hits; active = well fitted activation curve with a large enough effect; inconclusive = small, poorly fitted or top-dose-only effect; note: potency is the fitted concentration of half-maximal effect; % is set by controls: 0 for no effect and ±100 for the full control effect; nearly all actives have a fitted effect of over 60% in size
Target sequence (Q9HBX9 whole entry, looked up): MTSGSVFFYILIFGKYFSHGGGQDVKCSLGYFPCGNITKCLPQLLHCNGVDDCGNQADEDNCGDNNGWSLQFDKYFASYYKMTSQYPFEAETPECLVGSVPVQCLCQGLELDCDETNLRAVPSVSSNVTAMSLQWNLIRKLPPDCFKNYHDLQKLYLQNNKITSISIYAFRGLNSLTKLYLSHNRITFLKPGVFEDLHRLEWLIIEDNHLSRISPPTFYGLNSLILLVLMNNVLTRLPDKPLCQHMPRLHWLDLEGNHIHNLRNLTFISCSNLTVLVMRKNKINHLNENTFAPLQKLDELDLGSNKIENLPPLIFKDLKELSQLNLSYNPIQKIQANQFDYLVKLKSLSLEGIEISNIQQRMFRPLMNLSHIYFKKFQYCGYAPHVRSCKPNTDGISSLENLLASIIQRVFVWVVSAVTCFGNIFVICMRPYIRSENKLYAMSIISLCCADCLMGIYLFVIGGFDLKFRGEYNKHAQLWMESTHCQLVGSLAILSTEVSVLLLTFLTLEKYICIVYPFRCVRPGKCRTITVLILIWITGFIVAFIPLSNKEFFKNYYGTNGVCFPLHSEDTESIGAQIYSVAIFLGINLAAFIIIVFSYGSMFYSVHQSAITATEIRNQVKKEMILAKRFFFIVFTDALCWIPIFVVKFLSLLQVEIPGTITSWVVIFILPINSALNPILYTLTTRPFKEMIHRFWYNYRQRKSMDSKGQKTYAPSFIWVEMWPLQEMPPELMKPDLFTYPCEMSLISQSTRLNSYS
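cAMP rise read by TR-FRET after 30 min, 37C compound exposure (up to 58 uM) in RXFP1-transfected HEK293 cells with Ro 20174 present. EC50 from Hill-equation fits, with 29 nM porcine relaxin as 100% and buffer as basal.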
RXFP1 antag – qHTS Assay for Antagonists of the Relaxin Receptor RXFP1; HEK293-RXFP1, relaxin-stimulated cAMP HTRF, 30 min; stronger effect = lower value; activity change, negative = inhibition, % at 57.5 µM; 350,000 compounds, 0.59% hits; Relaxin receptor 1 (Homo sapiens), Q9HBX9;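 active = activity change of -60% or lower, but not beyond a set lower limit; inconclusive = change between -60% and -40%, or beyond the set limit; inactive = change above -40%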; note: % is set by controls: 0 for no effect and ±100 for the full control effect
gsp ag – qHTS for Agonist of gsp, the Etiologic Mutation Responsible for Fibrous Dysplasia/McCune-Albright Syndrome: qHTS; 340,000 compounds, 0.13% hits; gsp mutant cells, cAMP HTRF, 30 min; Potency, µM (doses to about 76.9 µM), for the others: at the highest dose activation (cAMP increase), usual class: activators; AID 624287, 2012; active = well fitted activation curve with a large enough effect; inconclusive = small, poorly fitted or top-dose-only effect, or another doubt; inactive = no such curve, though single readings can be large or run the other way; cell line not stated here;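 note: phosphodiesterase inhibitor Ro 20-1724 added with compounds to block cAMP breakdown; potency is the fitted concentration of half-maximal effect; nearly all actives have a fitted effect of over 60% in size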
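Cells stably selected in G418 were plated at 2000/well, grown 16-24 hr, then given compounds in DMSO with the PDE inhibitor […] (300 uM solution added) for 30 min at 37C; cAMP was read by HTRF.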
gsp antag – qHTS for Antagonists of gsp, the Etiologic Mutation Responsible for Fibrous Dysplasia/McCune-Albright Syndrome: qHTS | 340,000 compounds, 0.4% hits | Potency, µM (highest dose often 76.9 µM), for inactives: at the top dose activity change, negative = inhibition, most hits filed as inhibitors | gsp-mutant cells, cAMP HTRF, 30 min; calls by dose curve; cell line not stated here;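 note: intracellular cAMP measured with PDE inhibitor Ro 20-1724 present during compound exposure; potency is the fitted concentration of half-maximal effect; % is set by controls: 0 for no effect and ±100 for the full control effect; nearly all actives have a fitted effect of over 65% in size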
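Cells, 2000/well, grown 16–24 h in DMEM 10% FBS with 0.5 mg/ml G418, then compounds plus […] (300 uM addition stock), 30 min at 37C. cAMP read by HTRF (cAMP-d2 and anti-cAMP antibody-K in lysis buffer) after 30 min RT.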
* hit, by the source's call; u = inconclusive; x = no result given; ! = not confirmed by another sample; [ ] = another dose, or the depositor's remark.

SMILES	RXFP1 agonist	RXFP1 antag	gsp ag	gsp antag
CCN1/C(=C/C(C)=C/c2sc3ccccc3[n+]2CC)Sc2ccccc21	5%	-119*	-93%	35µM*
CC(NC(=O)Cn1c(-c2cccs2)cc2cc(F)ccc21)c1ccccc1 (configuration not stated)	u	-1	x	x
O=C(CCN1C(=O)c2cccc3cccc(c23)C1=O)N1CCOCC1	11%	-2	16%[15.4 µM]	-8%
CCc1cccc(C)c1NC(=O)C1CCCN1S(=O)(=O)c1cccc2nsnc12 (configuration not stated)	0%	-4	x	x
CC(C)C[C@H](NC(=O)CNC(=O)[C@H](Cc1ccc(O)cc1)NC(=O)[C@H](CO)NC(=O)[C@H](Cc1c[nH]c2ccccc12)NC(=O)[C@H](Cc1cnc[nH]1)NC(=O)[C@@H]1CCC(=O)N1)C(=O)N[C@@H](CCCN=C(N)N)C(=O)N1CCC[C@H]1C(=O)NCC(N)=O (stereo in doubt)	x	23	x	x
Cc1ccc(S(=O)(=O)Nc2ccccc2C(N)=O)cc1	0%	-5	24%	9%
O=C(Cc1ccc(S(=O)(=O)N2CCOCC2)s1)Nc1ccc2c(c1)CCC2	2%	-12	-41%	-9%
Clc1ccc(C(Cn2ccnc2)OCc2ccc(Sc3ccccc3)cc2)c(Cl)c1 (configuration not stated)	x	-9	x	x
O=C(Nc1sc2c(c1C(=O)O)CCCCC2)c1ccccc1	1%	-22	u	-27%
COc1ccccc1CNC(=O)CN1C(=O)CCc2cc(S(=O)(=O)N3CCCCC3)ccc21	-1%	x	x	x
O=C(Nc1ccc(Cl)c(Cl)c1)Oc1ccc(NC(=O)c2ccco2)cc1	-1%	7	-14%	40µM*
O=C(CN1C(=O)c2ccccc2S1(=O)=O)NC(Nc1ccccc1F)C(Cl)(Cl)Cl (configuration not stated)	3%	-105*	-18%	-24%
COc1ccc(-c2csc(N(CCCN(C)C)C(=O)c3ccc(C(C)(C)C)cc3)n2)cc1	0%	-65*	0%[15.4 µM]	5%
CC(C(=O)NCc1ccccc1)n1cc([N+](=O)[O-])cn1 (configuration not stated)	-3%	4	1.6µM*	5%
COC(=O)c1ccc(NC(=O)CCc2c(C)nn(-c3ccc(N4CCOCC4)nn3)c2C)cc1	2%	x	x	x
COC(=O)C1CCN(C(=O)c2cc(-c3ccc(Cl)s3)nc3ccccc23)CC1	8%	-28	u	32µM*
O=[n+]1c2c(n([O-])c3cc(F)c(N4CCCC4)cc31)CCC2	x	-3	21%	40µM*
CC(=O)c1cc(C(=O)Nc2cccc(C)c2)c2ccccn12	0%	-22	x	x
Cc1ccc(S(=O)(=O)Nc2ccccc2-c2ccccc2NS(=O)(=O)c2ccc(C)cc2)cc1	-4%	-16	-3%	40µM*
COc1ccc(C(=O)COC(=O)c2cc(-c3cccs3)nc3ccccc23)cc1	9%	x	x	x
COc1ccc(-n2c(SCC(=O)Nc3cccc4ccccc34)nc(O)cc2=O)cc1	3%	-66*	3%[15.4 µM]	-26%
CCC1CN(C(=O)Nc2cc(C)ccc2OC)c2cc(Cl)ccc2O1 (configuration not stated)	-1%	-61*	x	x
O=C1/C(=C/c2ccncc2)Oc2cc(OS(=O)(=O)c3ccccc3)ccc21	0%	-82*	-1%	-9%
Cc1ccccc1S(=O)(=O)Cc1ccc(C(=O)NC2CC2)o1	1%	6	-6%	28µM*
Cn1c2c(c(=O)n3ncnc13)CCCC2	22µM*	-10	31%[15.4 µM]	15%
SMILES	RXFP1 agonist	RXFP1 antag	gsp ag	gsp antag
COc1ccc(OC)c(NC(=O)CSc2nc(O)cc(=O)n2CC(C)C)c1	x	-80*	-4%	-19%
O=C(CCCn1c(=S)[nH]c2cc3c(cc2c1=O)OCO3)NCCc1ccc(Cl)cc1	x	-29	u	x
CC1=NNC(=O)/C1=C\c1cn(-c2ccccc2)nc1-c1ccc(F)cc1	0%	-61*	-9%[15.4 µM]	-2%
CCOc1ccc(C2C=C(c3ccc(C)cc3)Nc3nnnn32)cc1 (configuration not stated)	1%	9	11%	40µM*
COC(=O)C1=C(C)NC(C)=C(C(=O)OCCc2ccc(N3CCN(C(c4ccccc4)c4ccccc4)CC3)cc2)C1c1cccc([N+](=O)[O-])c1 (configuration not stated)	x	8	x	x
CCN(c1ccc(OC)cc1)S(=O)(=O)c1nnc(NC(=O)c2ccccc2Cl)s1	0%	-60*!	5%	u
